Each structure is given as a SMILES string. Hit rate of the full screen: of about 220,000 compounds, about 2,000 (0.91%) were called active. Roughly 2% stayed inconclusive and do not appear here. Cut-off read from the data, not from the text of the source: inconclusive = inhibition above about 80% without an active follow-up result; inactive = below that; test concentration not stated here. These entries were drawn from the full list. Potency and affinity values are given separately.

A short description of this test: M. tuberculosis H37Rv growth inhibitors, H37Rv strain (AID 1626).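 Note: bacteria incubated seven days before Alamar blue readout; 0% = bacteria only wells and 100% = bacteria with antibiotic wells.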 To be noted: active compounds read high, concentration not given here.
Usually inhibition stands for the drop in the measured response relative to a control, in per cent. As for `Cc1ccc2nsnc2c1S(=O)(=O)N1CCCC1`, the inhibition was -7.86% (inactive). As for `CCOC(=O)Cc1csc(NC(=O)c2c(O)c3c(n(CC(C)C)c2=O)CCCC3)n1`, the inhibition was 71.9% (inactive).

With `CCCCCCCCn1c(=O)c(C(=O)OCC)c(O)c2ccccc21`, the inhibition is 7.93% (inactive). Take `CCCCCn1c(=O)c(C(=O)OCC)c(O)c2ccccc21`: the inhibition is -3.26% (inactive). For the compound `CC(C)CCn1c(=O)c(C(=O)Nc2ccccc2S(N)(=O)=O)c(O)c2ccccc21`, the inhibition was -11.9% (inactive).

With `O=c1cc(CN2CCCCC2)nc(C2CC2)[nH]1`, the inhibition was 3.51% (inactive). In the case of `Oc1ccc(-c2nccc(-c3cccs3)n2)cc1`, the inhibition was -3.17% (inactive). For `Cc1ccc(C(=O)Nc2nccc(-c3cccs3)n2)cc1`, the inhibition was -6.72% (inactive). For the compound `Cc1ccc(C(C)C)c(OCC(O)CN2CCN(CCO)CC2)c1` (configuration not stated), the inhibition is 2.52% (inactive).

With `CN(C)/C=N/c1c(C#N)cnn1C`, the inhibition is -9.88% (inactive). As to `O=C(O)c1ccc(CN2C(=O)c3ccccc3S2(=O)=O)cc1`, the inhibition was -3.5% (inactive). For `N#CC(c1ccccc1)c1ccc2c(C(F)(F)F)cc(C(F)(F)F)nc2n1` (configuration not stated), the inhibition is -11.8% (inactive). Consider `Cc1ccc(C(C#N)c2ccc3c(C(F)(F)F)cc(C(F)(F)F)nc3n2)cc1` (configuration not stated), for which the inhibition was 12% (inactive). Take `Cc1ccc(C)c(-c2nc3cc(N)ccc3o2)c1`: the inhibition was 77.1% (inactive).

As for `CCc1ccc2oc(-c3cccc(N)c3)nc2c1`, the inhibition was 5.28% (inactive). As for `CCc1ccc2oc(-c3cc(N)ccc3Cl)nc2c1`, the figure is 1.18% (inactive); as for `Cc1ccc2nc(-c3cc(N)cc(N)c3)oc2c1`, 56.3% (inactive). `Cc1ccc2nc(-c3cccnc3)oc2c1`: the inhibition was -9.72% (inactive). As to `Nc1ccc2oc(-c3cccc4ccccc34)nc2c1`, the inhibition is 4.7% (inactive).

For the compound `Cc1ccc(-c2nc3cc(N)ccc3o2)c(C)c1`, the inhibition was 8.94% (inactive).

With `Nc1cccc(-c2nc3cc(S(=O)(=O)c4ccc5oc(-c6cccc(N)c6)nc5c4)ccc3o2)c1`, the inhibition was -1.41% (inactive). As to `CC(C)CNS(=O)(=O)c1ccc(CCC(=O)Nc2cc(Cl)ccc2Oc2ccccc2)cc1`, the inhibition was 9.05% (inactive).

With `CC(=O)Nc1cccc(Cn2cccn2)c1`, the inhibition is -6.83% (inactive). The value for `Cc1ccc(C)c(S(=O)(=O)NC(Cc2c[nH]c3ccccc23)C(=O)O)c1` (configuration not stated) was -3.14% (inactive); that for `Cc1ccc(N(C(=O)c2ccncc2)C2C=CS(=O)(=O)C2)cc1` (configuration not stated) was -9.29% (inactive); that for `CCCCCCc1cc2cc(C(=O)NCc3ccccc3)c(=N)oc2cc1O` was -13.1% (inactive). Regarding `CCCCCCc1cc2cc(C(N)=O)c(=N)oc2cc1O`, the inhibition was -2.17% (inactive).

As for `O=C1N=C(N2CCN(c3cccc4ccccc34)CC2)S/C1=C/c1cccs1`, the inhibition was 85.6% (inactive).

With `O=C1N=C(N2CCN(c3ccccc3)CC2)S/C1=C/c1cccs1`, the inhibition was 50.8% (inactive). For `CCOc1ccc(NC(=O)NCCN2C(C)CCCC2C)cc1` (configuration not stated), the inhibition is -2.64% (inactive). For `N#Cc1c(NC(=O)CSCC(=O)O)sc2c1CCCC2`, the inhibition was -15.3% (inactive). With `O=C(Nc1nc2ccccc2[nH]1)c1ccccc1`, the inhibition is 19.3% (inactive). Take `COc1ccc2oc(C(=O)Nc3nc4ccccc4[nH]3)c(C)c2c1`: the inhibition is 51.1% (inactive). As for `Cc1c(C(=O)Nc2ccncc2)oc2ccccc12`, the figure is -1.93% (inactive). With `C/C(=N\Nc1nc2ccccc2[nH]1)c1cc2ccccc2o1`, the inhibition was 56.4% (inactive). For `O=C(/C=C\c1ccc2c(c1)OCO2)Nc1nnc(SCC(=O)OCc2ccccc2)s1`, the inhibition is 20.4% (inactive). With `CCOc1ccc(OCC)c(S(=O)(=O)NC2CC(C)(C)NC(C)(C)C2)c1`, the inhibition was -3.13% (inactive). With `COc1cccc(CNC(=O)Cn2nc(-c3ccc(Cl)cc3)ccc2=O)c1`, the inhibition is 4.51% (inactive).

Consider `CCOC(=O)C(C)Sc1nc(=O)n2cc(C)ccc2n1` (configuration not stated), for which the inhibition is 3.92% (inactive).

`Cc1ccc([N+](=O)[O-])cc1NCC(=O)NN`: the inhibition was -8.54% (inactive). As to `N=C(N)SCc1nc2ccccn2c1Br`, the inhibition is -11.2% (inactive). Turning to `c1ccc2c(SCc3cn4ccccc4n3)nncc2c1`, the inhibition is -2.83% (inactive). For the compound `CC(C)c1ccc2c(c1)C(c1cccs1)=NNC(c1ccncc1)=N2`, the inhibition was 0.38% (inactive). With `COc1ccc(-c2nnc3ccc(SC(C(C)=O)C(C)=O)nn23)cc1OC`, the inhibition is 2.29% (inactive). As for `COc1ccc(NC(C)=O)cc1C#N`, the figure is 0.78% (inactive). Regarding `NS(=O)(=O)c1ccc(NC=C2C(=O)OC3(CCCCC3)OC2=O)cc1`, the inhibition was 4.66% (inactive). With `O=C1OC2(CCCCC2)OC(=O)C1=CNc1ccc2c(c1)OCO2`, the inhibition is 55.9% (inactive). As for `COCCCNC(=O)Cn1cc(C(C)=O)c2ccccc21`, the inhibition is -10.3% (inactive). Consider `CC1CCCC(NC(=O)COC(=O)[C@@H](NC(=O)c2ccco2)C(C)C)C1C` (some centres not stated), for which the inhibition was -2.77% (inactive). Consider `Cc1ccc(NC(=O)c2cccs2)cc1`, for which the inhibition was -1.3% (inactive). Regarding `CCc1cc2cc(C(=O)N3CCN(c4ccccc4)CC3)sc2s1`, the inhibition is 2.92% (inactive). `CCc1cc2cc(C(=O)Nc3ccccc3F)sc2s1`: the inhibition is 0.32% (inactive). As to `CC(C)(C)c1ccc(C(=O)Nc2ccc(F)cc2)s1`, the inhibition is 12.9% (inactive). As to `Cc1cc(C(F)(F)F)nc(SCc2ccc(C(=O)O)o2)n1`, the inhibition was -10.7% (inactive). On to `COc1ccc(Cn2c(=S)[nH]c3ccsc3c2=O)cc1`, for which the inhibition was -1.7% (inactive).

With `O=c1[nH]cc(COCC(F)(F)C(F)(F)C(F)(F)F)c(=O)[nH]1`, the inhibition is 5.87% (inactive). For `Cc1ccc(S(=O)(=O)N2CCC(C(=O)NNC(=O)c3ccccc3)CC2)cc1`, the inhibition is 0.71% (inactive). For the compound `C/C(=N\NC(=O)c1cc(-c2ccncc2)nc2ccccc12)c1ccc(OC(F)F)cc1`, the inhibition was 0.28% (inactive). Take `C#CCNC(=O)C1=C[C@H](c2ccc3c(c2)OCO3)C[C@H](OCCCCO)O1`: the inhibition is -6.12% (inactive). With `CCCCNC(=O)COC(=O)c1c2c(nc3ccccc13)/C(=C/c1cccs1)CC2`, the inhibition was 36.5% (inactive). As for `CC(C)CNC(=O)COC(=O)c1c2c(nc3ccccc13)/C(=C/c1cccs1)CC2`, the inhibition was 32.2% (inactive). Regarding `COc1ccc(NC(=O)COC(=O)c2c3c(nc4ccccc24)CCCC3)cc1`, the inhibition is -13.1% (inactive). Turning to `CCc1cccc(C)c1NC(=O)COC(=O)c1c2c(nc3ccccc13)/C(=C\c1cccs1)CCC2`, the inhibition was 1.95% (inactive). In the case of `COc1ccc(-c2[nH]ncc2CN2CCC(N3CCSCC3)CC2)cc1F`, the inhibition was -4.08% (inactive). As to `CCOC(=O)C(/C=C(\C#N)C(=O)OCC)=C(/N)N1CCN(c2ccccc2)CC1`, the inhibition was -0.44% (inactive). Turning to `CCOC(=O)C(/C=C(\C#N)C(=O)OCC)=C(/N)N1CCN(c2ccc(OC)cc2)CC1`, the inhibition was 6.53% (inactive). As to `COc1ccc(C(=O)Nc2ccc(Cl)cn2)cc1Cl`, the inhibition is 12.4% (inactive). As for `COC(=O)c1cc(NC(=O)CSc2nc(C)cc(=O)[nH]2)cc(C(=O)OC)c1`, the figure is -18.1% (inactive); as for `CC(=O)Nc1ccc(N/C(N)=N/c2nc(C)cc(C)n2)cc1`, 4.6% (inactive); as for `Cc1ccc(N/C(N)=N/c2nc(C)cc(C)n2)cc1`, -3.3% (inactive). Regarding `Cn1ccnc1Sc1ccc(/C=N/NC(=O)c2ccccc2[N+](=O)[O-])cc1[N+](=O)[O-]`, the inhibition was -13.1% (inactive). Take `NC(=O)CSc1nnc(COc2ccccc2)n1CCc1ccccc1`: the inhibition is -4.55% (inactive). Turning to `Cc1ccc(CNC(=O)C23CN(Cc4ccccc4)CC2C(c2ccc([N+](=O)[O-])cc2)=NO3)cc1` (configuration not stated), the inhibition is 7.16% (inactive). Regarding `Cc1c(Cc2ccccc2)c(NCCN(C)C)n2c(nc3ccccc32)c1C#N`, the inhibition was -1.57% (inactive). With `CCCCCc1c(C)c(C#N)c2nc3ccccc3n2c1-n1ccnc1C`, the inhibition is -1.65% (inactive). In the case of `Cc1cc(NCCCO)n2c(nc3ccccc32)c1C#N`, the inhibition is 1.01% (inactive). The value for `CCc1c(C)c(C#N)c2nc3ccccc3n2c1N(C)C` was -1.31% (inactive); that for `COC(=O)c1cc(C(=O)OC)cc(N2C(=O)CN=C2Nc2nc(C)cc(C)n2)c1` was -5.98% (inactive).

For the compound `Cc1cc(C)c(NC(=O)c2c[nH]c(=S)n2-c2ccc(F)cc2)c(C)c1`, the inhibition is -1.12% (inactive).

`COc1ccc(-c2nc(C#N)c(NCCN(C)C)o2)cc1`: the inhibition was -2.85% (inactive). For `COc1cccc(-c2csc(N3CCN(C(=O)Nc4ccc(F)cc4)CC3)n2)c1`, the inhibition is 20.3% (inactive).

Take `COc1cccc(-c2csc(N3CCN(C(=O)Nc4ccc(Cl)cc4)CC3)n2)c1`: the inhibition was 80% (inactive). As for `COc1cccc(NC(=O)N2CCN(c3nc(-c4cccc(OC)c4)cs3)CC2)c1`, the figure is 79.8% (inactive). `COc1cccc(-c2csc(N3CCN(C(=O)Nc4ccccc4OC)CC3)n2)c1`: the inhibition was 0.17% (inactive). On to `CCOP(=O)(OCC)C1(O)C(=O)Nc2ccc(Br)cc21` (configuration not stated), for which the inhibition was 0.14% (inactive). Take `CCC1(C)Cc2c(sc3nnn(CC(=O)Nc4ccccc4)c(=O)c23)CO1` (configuration not stated): the inhibition is -3.81% (inactive). In the case of `CCOc1ccc(NC(=O)C(CC(=O)O)Cc2ccccc2)cc1` (configuration not stated), the inhibition was -4.45% (inactive). As for `O=c1oc2ccccc2cc1-c1nc(-c2ccccc2)no1`, the figure is 23.2% (inactive). With `COc1ccccc1-c1nc(-c2cccc(C)c2)no1`, the inhibition is 9.74% (inactive).

For the compound `O=c1oc2ccccc2cc1-c1ccc(O)cc1`, the inhibition is 30.4% (inactive).

Consider `Cc1ccc(-c2csc(Cc3nc(-c4cc5ccccc5oc4=O)cs3)n2)cc1`, for which the inhibition was -1.52% (inactive). On to `Cc1cccc(-c2noc(-c3ccoc3C)n2)c1`, for which the inhibition was 8.21% (inactive).

Take `O=c1oc2ccccc2cc1-c1ccccc1`: the inhibition was -5.07% (inactive).

On to `COC(=O)c1sc(SC)c(S(=O)(=O)C(C)C)c1N/N=C(\C#N)C(=O)c1ccccc1`, for which the inhibition is -10.6% (inactive). For `COc1ccc(Cn2cc3c(-c4ccc(F)cc4)nnc-3c3cc(OC)c(OC)cc32)cc1`, the inhibition is 64.8% (inactive). For the compound `CCOCC(=O)Nc1cc(Cl)ccc1C`, the inhibition was -11.6% (inactive).

As to `On1c(-c2ccccc2Cl)nc2ccccc21`, the inhibition is 12.4% (inactive).

The values are drawn from PubChem BioAssay AID1626 (SRMLSC, 2009).
